This is part of a sample that, as a whole, favours compounds with a hit. Of some 79,000 tested, about 15% had one in any assay. Calls of active or inactive are those of the source. Cut-off read from the data, not from the text of the source: active = growth inhibition above about 70%; inactive = the rest.
Assay: NCI Yeast Anticancer Drug Screen. Data for the cln2 rad14 strain (AID 165);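 note: 0% = growth equal to vehicle treated cultures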
Conditions: S. cerevisiae cln2 rad14 strain, at 5.0 µM (retest, dose inferred, filed as 0.5), hits give high values
How it was run: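 Growth of compound-exposed yeast (cln2 rad14 genotype) measured and expressed as inhibition relative to vehicle.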
With OCCSCc1cc(Cl)cc(Cl)c1O the growth inhibition was -10% (inactive).
In the case of CC(=O)Nc1ccccc1C(O)(c1ccccc1)c1ccccc1, the growth inhibition is reported as 2% (inactive).
In the case of Cc1cc(N=Nc2ccccc2C)c(N)cc1N, the growth inhibition is reported as -27% (inactive).
With O=C(Nc1ccc(Cl)cc1)Nc1nnc(/C=C/c2ccc(Cl)c(Cl)c2)o1 the growth inhibition was 1% (inactive).
In the case of CCCCCCCCCCCC(=O)OCCOC(=O)CCCCCCCCCCC, the growth inhibition is reported as 1% (inactive).
In the case of CCN(C(C)=O)c1ccc2c(c1)Cc1ccccc1-2, the growth inhibition is reported as -2% (inactive).
With O=[N+]([O-])c1cccn2nc(C3OC(CO)C(O)C3O)nc12 (stereo not drawn) the growth inhibition was 3% (inactive).
With Oc1cc(CNCc2ccccc2)c(O)c(CNCc2ccccc2)c1 the growth inhibition was 3% (inactive).
With N#CSC#Cc1ccc(C#CSC#N)cc1 the growth inhibition was 99% (active).
With O=C(O)/C=C/C(=O)NNc1nc2ccccc2s1 the growth inhibition was -25% (inactive).
In the case of COc1ccc2c(c1)[n+]([O-])c(-c1ccc(C)cc1)c(N)[n+]2[O-], the growth inhibition is reported as 34% (inactive).
In the case of C=CCc1cc([N+](=O)[O-])ccc1O, the growth inhibition is reported as -3% (inactive).
For CC(C)C1=CC23CCC4C(C)(C(=O)O)CCCC4(C)C2CC1c1c(O)ccc(O)c13 (stereo not drawn), the growth inhibition was 28% (inactive).
In the case of NC(=O)C(CCc1cccc2ccccc12)c1ccccc1 (stereo not drawn), the growth inhibition is reported as -5% (inactive).
With CC(CO)CCC(=O)C(C)C1C(=O)CC2CC3CC(O)CCC3(C)CC21C (stereo not drawn) the growth inhibition was 4% (inactive).
With Oc1c(Cl)cc(Cl)cc1/C=C1\C=Nc2ccccc21 the growth inhibition was 13% (inactive).
With CCCC(C(=O)OCCN1CCCC1(C)C)C1CCCC1 (stereo not drawn) the growth inhibition was 29% (inactive).
With OCCN1CCN(CCCN2c3cc(Cl)ccc3Sc3ccsc32)CC1 the growth inhibition was -7% (inactive).
